Results reported in PubChem BioAssay (Tox21).
Records with an inconclusive call do not appear. Entries that show only a call come without a potency. A number with no mark means an inactive call. Activity calls are given as the source filed them. Unless noted, calls come from the whole dose curve; as a rule, active = well fitted curve in the direction sought with a large enough effect in the repeat runs; inconclusive = weak or mixed curves; inactive = no such curve, though single readings can be large; an effect the other way counts as inactive or inconclusive.

What was measured:
[1] = target: Retinoic acid receptor RXR-alpha (Homo sapiens) (UniProt P19793); experiment: qHTS assay to identify small molecule agonists of the RXR signaling pathway (AID 1159527; calls by dose curve; note: nearly all actives have a fitted effect of over 35% in size; note: potency is the fitted concentration of half-maximal effect)
Retinoic acid receptor RXR-alpha (Homo sapiens), sequence (P19793 whole entry, looked up): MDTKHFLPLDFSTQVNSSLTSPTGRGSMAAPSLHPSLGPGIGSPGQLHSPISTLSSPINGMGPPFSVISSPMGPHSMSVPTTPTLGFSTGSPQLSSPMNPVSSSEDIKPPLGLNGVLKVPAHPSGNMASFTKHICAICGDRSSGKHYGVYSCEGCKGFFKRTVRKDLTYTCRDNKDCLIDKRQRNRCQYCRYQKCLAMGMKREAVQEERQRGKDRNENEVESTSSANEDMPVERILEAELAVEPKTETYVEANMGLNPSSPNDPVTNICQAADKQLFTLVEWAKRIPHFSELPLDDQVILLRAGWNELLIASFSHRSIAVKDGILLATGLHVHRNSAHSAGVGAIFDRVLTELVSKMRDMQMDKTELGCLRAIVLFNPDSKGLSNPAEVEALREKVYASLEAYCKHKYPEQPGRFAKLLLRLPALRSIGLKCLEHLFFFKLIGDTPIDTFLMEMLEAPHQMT
Procedure, shortened: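 16 hr incubation of compound-treated RXR-alpha-UAS-bla HEK 293T cells (2% charcoal-stripped FBS, 37 C) preceded a 2 hr room-temperature LiveBLAzer FRET substrate step and blue/green fluorescence measurement.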

[2] = qHTS assay to identify small molecule agonists of the RXR signaling pathway - cell viability counter screen (AID 1159529);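 note: HEK 293T cells carrying an RXR-alpha UAS beta-lactamase reporter; series mostly up to about 77 µM; nearly all actives have a fitted effect of over 50% in size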
Procedure, shortened: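 In this parallel viability measure, GeneBLAzer RXR-alpha HEK 293T cells (2% charcoal-stripped FBS) were given a 5 hr preincubation, treated with compounds 16 hr at 37 C, and read by CellTiter-Glo luminescence.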

[3] = qHTS assay to identify small molecule antagonists of the retinoid acid receptor (RAR) signaling pathway - cell viability counter screen (AID 1159551); note: nearly all actives have a fitted effect of over 35% in size
Procedure, shortened: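 Viability of C3RL4 cells is quantified from ATP by luminescence after 6 h treatment at 37 C with compounds and 1 uM retinol.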

[4] = qHTS assay to identify small molecule antagonists of the retinoic acid receptor (RAR) signaling pathway (AID 1159552; note: nearly all actives have a fitted effect of over 50% in size)
Procedure, shortened: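 C3RL4 RARE-luc cells, overnight plating; retinol 1 uM final added right after compound; 6 hr 37 C; luciferase read at 30 min RT.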

[5] = target: Luciferin 4-monooxygenase (Photinus pyralis) (UniProt P08659); experiment: qHTS assay to identify small molecule inhibitors of firefly luciferase (AID 1224835); note: series mostly up to about 120 µM; nearly all actives have a fitted effect of over 25% in size
Luciferin 4-monooxygenase (Photinus pyralis), sequence (P08659 whole entry, looked up): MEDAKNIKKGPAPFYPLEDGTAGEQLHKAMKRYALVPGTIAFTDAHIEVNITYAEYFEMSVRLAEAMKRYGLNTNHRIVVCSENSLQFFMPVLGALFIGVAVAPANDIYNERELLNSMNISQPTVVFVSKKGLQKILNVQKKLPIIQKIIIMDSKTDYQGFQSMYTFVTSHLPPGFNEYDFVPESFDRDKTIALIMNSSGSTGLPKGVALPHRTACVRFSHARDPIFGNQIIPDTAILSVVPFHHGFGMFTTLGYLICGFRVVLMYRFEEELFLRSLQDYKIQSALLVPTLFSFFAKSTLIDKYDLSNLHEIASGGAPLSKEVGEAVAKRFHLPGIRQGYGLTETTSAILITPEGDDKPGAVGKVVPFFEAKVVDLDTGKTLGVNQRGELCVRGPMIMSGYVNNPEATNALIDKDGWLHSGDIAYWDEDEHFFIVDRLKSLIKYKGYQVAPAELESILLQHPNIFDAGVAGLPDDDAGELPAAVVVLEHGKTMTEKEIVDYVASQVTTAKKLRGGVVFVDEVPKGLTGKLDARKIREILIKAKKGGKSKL
Procedure, shortened: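 Biochemical qHTS: compounds run as interplate titrations against purified firefly enzyme, with D-luciferin and ATP each at its KM concentration. Light output recorded by CCD imaging.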

[6] = qHTS assay to identify small molecule agonists of the constitutive androstane receptor (CAR) signaling pathway - cell viability counter screen (AID 1224836); note: series mostly up to about 92 µM; nearly all actives have a fitted effect of over 45% in size
Procedure, shortened: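 Using CellTiter-Fluor, viability of HepG2 cells harbouring hCAR and CYP2B6-2.2kb was measured following 23 h incubation with a 15-concentration compound series plus PK11195 (0.75 uM final).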

[7] = qHTS assay to identify small molecule antagonists of the constitutive androstane receptor (CAR) signaling pathway - cell viability counter screen (AID 1224837); note: series mostly up to about 92 µM; nearly all actives have a fitted effect of over 45% in size
Procedure, shortened: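 In quantitative HTS format, compounds at 15 concentrations were applied to HepG2 cells double-transfected with hCAR and CYP2B6-2.2kb under 50 nM CITCO stimulation; live-cell protease activity was read after 23 hr via CellTiter-Fluor.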

[8] = target: Nuclear receptor subfamily 1 group I member 3 (Homo sapiens) (UniProt Q14994); experiment: qHTS assay to identify small molecule antagonists of the constitutive androstane receptor (CAR) signaling pathway (AID 1224838); note: nearly all actives have a fitted effect of over 40% in size
Nuclear receptor subfamily 1 group I member 3 (Homo sapiens), sequence (Q14994 whole entry, looked up): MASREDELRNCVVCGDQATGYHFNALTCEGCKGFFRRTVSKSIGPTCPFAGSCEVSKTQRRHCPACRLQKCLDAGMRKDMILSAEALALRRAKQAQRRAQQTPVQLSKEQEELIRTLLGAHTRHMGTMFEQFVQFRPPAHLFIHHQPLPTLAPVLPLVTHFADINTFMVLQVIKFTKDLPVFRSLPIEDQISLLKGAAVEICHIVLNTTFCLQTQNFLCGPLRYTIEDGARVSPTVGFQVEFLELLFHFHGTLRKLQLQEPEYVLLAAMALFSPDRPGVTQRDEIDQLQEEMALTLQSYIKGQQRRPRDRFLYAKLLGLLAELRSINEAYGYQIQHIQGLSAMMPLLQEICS
Procedure, shortened: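 CITCO-stimulated (50 nM final) HepG2 cells stably transfected with hCAR and CYP2B6-2.2kb luciferase were exposed to compounds at 15 concentrations for 24 h at 37 C/5% CO2. A luciferase reagent was added and luminescence recorded after 30 min.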

[9] = target: Nuclear receptor subfamily 1 group I member 3 (Homo sapiens) (UniProt Q14994); experiment: qHTS assay to identify small molecule agonists of the constitutive androstane receptor (CAR) signaling pathway (AID 1224839); note: nearly all actives have a fitted effect of over 15% in size; note: potency is the fitted concentration of half-maximal effect
Procedure, shortened: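 Double-stable HepG2 cells (hCAR, CYP2B6-2.2kb) seeded 4 h before compound addition. Exposure 24 h with 0.75 uM PK11195 final. Luciferase detected by ONE-Glo.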

[10] = qHTS assay to identify small molecule antagonists of the estrogen related receptor signaling pathway with the pleiotropic PPARgamma coactivator (PGC) from Tox21 10K library - cell viability counter screen (AID 1224840; active = well fitted cell-killing curve with a large enough effect in the repeat runs, not every such curve was filed as active; note: nearly all actives have a fitted effect of over 40% in size)
Procedure, shortened: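 Viability counter screen, PGC/ERR cells: 17.5 h compound exposure at 37 C, CellTiter-Fluor fluorescence endpoint.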

[11] = qHTS assay to identify small molecule agonists of the retinoic acid receptor (RAR) signaling pathway (AID 1159553); note: potency is the fitted concentration of half-maximal effect
Procedure, shortened: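 Compounds dissolved in DMSO were pinned onto C3RL4 cells seeded the previous day, and plates were held 6 hr at 37 C. RARE-driven luciferase output was then read by luminescence.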

[12] = qHTS assay to identify small molecule antagonists of the estrogen related receptor (ERR) signaling pathway from Tox21 library - cell viability counter screen (AID 1224834); note: nearly all actives have a fitted effect of over 30% in size
Procedure, shortened: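 In this quantitative HTS format, ERR cells receive compounds in DMSO and are incubated for 17.5 h at 37 C. Live-cell protease activity is then detected with CellTiter-Fluor.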

[13] = qHTS assay to identify small molecule antagonists of the estrogen related receptor signaling pathway with the pleiotropic PPARgamma coactivator (PGC) from Tox21 10K library (AID 1224841; call rule not given here; note: series mostly up to about 92 µM; actives are mostly falling curves and most rising ones were filed inactive; nearly all actives have a fitted effect of over 50% in size)
Procedure, shortened: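 In the PGC/ERR line, DMSO solutions of test chemicals are pin-delivered to 2,000 cells/well six hours after dispensing. Following eighteen hours' incubation, One-Glo reagent is added and luminescence recorded.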

[14] = qHTS assay to identify small molecule agonists of the estrogen related receptor signaling pathway with the pleiotropic PPARgamma coactivator (PGC) from Tox21 10K library (AID 1224842); note: nearly all actives have a fitted effect of over 15% in size
Procedure, shortened: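 PGC/ERR reporter cell line, 2,000 cells per well, incubated 6 h at 37 C before 23 nL compound in DMSO was added. After 18 h at 37 C, One-Glo luminescence read following 30 min at room temperature.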

Structure (SMILES)	Potency [1]	outcome [2]	outcome [3]	outcome [4]	Potency [5]	Potency [6]	Potency [7]	outcome [8]	Potency [9]	outcome [10]	Potency [11]	Potency [12]	Potency [13]	outcome [14]
C=CC(OCC)OCC	inactive	inactive	inactive	inactive	inactive	inactive	inactive	inactive	inactive	inactive				
OCCCCC(O)CO (configuration not stated)	11.6 µM (active)	inactive	inactive		inactive	inactive	inactive			inactive	inactive	inactive	inactive	inactive
C[C@@H]1O[C@@H](O[C@@H]2[C@@H](O)[C@H](OCCc3ccc(O)c(O)c3)O[C@H](CO[C@@H]3O[C@H](CO)[C@@H](O)[C@H](O)[C@H]3O)[C@H]2OC(=O)/C=C/c2ccc(O)c(O)c2)[C@H](O)[C@H](O)[C@H]1O	inactive	inactive	inactive			inactive	inactive	inactive	inactive	inactive	inactive			
Cc1ccccc1N=O	inactive	inactive	inactive		inactive	inactive	inactive			inactive	inactive	inactive		inactive
COc1ccc(S(=O)(=O)N2c3ccc(Cl)cc3[C@@](O)(c3ccccc3Cl)[C@H]2C(=O)N2CCC[C@@H]2C(N)=O)cc1OC	inactive	inactive	inactive		inactive	inactive	inactive			inactive	inactive	inactive		
CC(C)C[C@H](NC(=O)CNC(=O)[C@H](Cc1ccc(O)cc1)NC(=O)[C@H](CO)NC(=O)[C@H](Cc1c[nH]c2ccccc12)NC(=O)[C@H](Cc1cnc[nH]1)NC(=O)[C@@H]1CCC(=O)N1)C(=O)N[C@@H](CCCN=C(N)N)C(=O)N1CCC[C@H]1C(=O)NCC(N)=O (stereo in doubt)	inactive	inactive	inactive		inactive	inactive		inactive	inactive		inactive	inactive		
COc1ccc2c(c1)C(=O)N(CCc1ccc(S(=O)(=O)NC(=O)NC3CCCCC3)cc1)C(=O)C2(C)C	inactive	inactive	inactive		inactive	inactive	inactive		inactive	inactive	inactive	inactive		
CC(C)CC(=O)O	10.7 µM (active)	inactive	inactive		inactive	inactive	inactive			inactive	inactive			inactive
CCCC/C=C/C=C\C=O	inactive	inactive	inactive		inactive	inactive	inactive	inactive	inactive	inactive	inactive	inactive		
C[C@H](N)[C@H](O)c1cccc(O)c1	inactive	inactive	inactive		inactive	inactive	inactive			inactive	inactive	inactive		
CCN(C)C(=O)Oc1cccc([C@H](C)N(C)C)c1	inactive	inactive	inactive		inactive	inactive	inactive	inactive	inactive	inactive	inactive			
BrCc1cccc(Oc2ccccc2)c1	inactive	inactive	inactive			inactive	inactive	inactive		inactive	inactive	inactive		inactive
Cc1cc2cc3c(C)cc(=O)oc3c(C)c2o1	inactive	inactive	inactive	inactive		inactive	inactive	inactive	11.9 µM (active)	inactive		inactive		inactive
CC(C)C(=O)OCCc1ccccc1	inactive	inactive	inactive			inactive	inactive			inactive	inactive	inactive		
CC1=C(C(=O)O)N2C(=O)[C@@H](NC(=O)[C@H](N)c3ccc(O)cc3)[C@H]2SC1	inactive	inactive	inactive			inactive	inactive	inactive	inactive	inactive	inactive	inactive		
CCOCCOC(=O)/C=C/c1ccc(OC)cc1	inactive	inactive	inactive			inactive	inactive	inactive			33.5 µM (active)	inactive		
Cc1cc(NC(=O)C2=C(O)c3ccccc3S(=O)(=O)N2C)no1	inactive	inactive	inactive			inactive	inactive				inactive	inactive		
CN1C(C)(C)CCCC1(C)C	inactive	inactive	inactive		inactive	inactive	inactive			inactive	inactive	inactive		
O=C(NCC(O)CO)c1c(I)c(C(=O)NCC(O)CO)c(I)c(N(CCO)C(=O)CO)c1I (configuration not stated)	inactive	inactive	inactive			inactive	inactive	inactive	inactive		inactive	inactive		
CC(=O)OC(C)OC(=O)C(C)c1ccc(-c2ccccc2)c(F)c1 (configuration not stated)	inactive	inactive	inactive			inactive	inactive		inactive	inactive	inactive			
O=C(Nc1ccc(Cl)c(Cl)c1)C1CC1	inactive	inactive	inactive			inactive	inactive	inactive		inactive	inactive	inactive	inactive	
CCOC(=O)c1ccc(OC(=O)CCCCCN=C(N)N)cc1	inactive	inactive	inactive	inactive		inactive	inactive	inactive		inactive		inactive		
Nc1ccc2cc(S(=O)(=O)O)cc(O)c2c1	inactive	inactive	inactive	inactive		inactive	inactive	inactive	inactive	inactive			inactive	inactive
O=C1c2ccccc2C(=O)c2cc(S(=O)(=O)O)ccc21	inactive	inactive	inactive			inactive	inactive	inactive	inactive	inactive	inactive	inactive		
